Structures can show the parent of a compound that is named as a salt.

The subject of the assay is PBMC-derived induced microglia-like cells (piMGLC). Description: synaptosome phagocytic index relative to DMSO control (fraction of DMSO); higher = more phagocytosis. The note with it: concentration: 10 uM (2 uM for compounds listed in Table S2); pretreatment time: 24 h; assay time: 3 h.
`CCCCCCCC(=O)c1c(O)cc(O)cc1CC(=O)OCC` [Cytosporone_B]: the synaptosome phagocytic index stood at 0.114.

As for `Cc1ccnc2c1NC(=O)c1cccnc1N2C1CC1` [Nevirapine], the synaptosome phagocytic index was determined as 0.84.

`CCc1cc(C(N)=S)ccn1` [Ethionamide]: the synaptosome phagocytic index amounted to 0.996.

For the molecule `Cn1cc(-c2ccncc2)c(-c2ccc(OCc3ccc4ccccc4n3)cc2)n1` [Mardepodect], the synaptosome phagocytic index was found to be 0.723.

For the molecule `COc1ncc(F)cc1CNc1ccc(Cc2c[nH]c3ncc(C)cc23)c(F)n1` [PLX5622_(hemifumarate)], the synaptosome phagocytic index was determined as 0.966.

With `CCc1cc(F)c2nc(N3CCC(NC4CCOCC4)CC3)c(-c3nc(C)no3)c(C)c2c1`, the synaptosome phagocytic index was 1.21.

Regarding `Cn1cc(-c2ccncc2)c(-c2ccc(OCc3ccc4ccccc4n3)cc2)n1` [Mardepodect_(hydrochloride)], the synaptosome phagocytic index stood at 0.503.

Consider `CN1CCC(=C2c3ccccc3C=Cc3ccccc32)CC1` [Cyproheptadine_(hydrochloride)], for which the synaptosome phagocytic index worked out at 0.741.

Turning to `CC(C)(C)C(=O)NCCCC(=O)O` [Pivagabine], the synaptosome phagocytic index worked out at 0.829.

Turning to `CC(C)CCn1c(CN2CCN(C(=O)C3CC3)CC2)nc2c1c(=O)n(C)c(=O)n2C`, the synaptosome phagocytic index was 0.707.

On to `CC1(C)S[C@@H]2[C@H](NC(=O)[C@H](N)c3ccc(O)cc3)C(=O)N2[C@H]1C(=O)O` [Amoxicillin_(sodium)], for which the synaptosome phagocytic index was 0.69.

Take `Nc1nnc(-c2cccc(Cl)c2Cl)c(N)n1` [Lamotrigine]: the synaptosome phagocytic index came to 1.3.

With `Cc1cn([C@H]2C=C[C@@H](CO)O2)c(=O)[nH]c1=O` [Stavudine], the synaptosome phagocytic index was 0.555.

With `COc1cc2nc(N(C)CCCNC(=O)C3CCCO3)nc(N)c2cc1OC` (configuration not stated) [Alfuzosin], the synaptosome phagocytic index was found to be 0.938.

In the case of `CC(C)c1nc(CN(C)C(=O)N[C@H](C(=O)N[C@@H](Cc2ccccc2)C[C@H](O)[C@H](Cc2ccccc2)NC(=O)OCc2cncs2)C(C)C)cs1` [Ritonavir], the synaptosome phagocytic index amounted to 0.742.

As to `CC(C)n1c(=O)n(C)c2cnc3cc(F)c(-c4ccc(OCCCN5CCCCC5)nc4)cc3c21`, the synaptosome phagocytic index was 0.706.

With `CN(C)C(=O)c1cc2cnc(Nc3ccc(N4CCNCC4)cn3)nc2n1C1CCCC1` [Ribociclib_succinate], the synaptosome phagocytic index worked out at 0.592.

On to `CC1OC2(CS1)CN1CCC2CC1` (configuration not stated) [Cevimeline_(hydrochloride_hemihydrate)], for which the synaptosome phagocytic index worked out at 0.63.

With `COc1cc2ncnc(Nc3ccc(F)c(Cl)c3)c2cc1OCCCN1CCOCC1` [Gefitinib], the synaptosome phagocytic index worked out at 1.24.

On to `Cc1cc(NS(=O)(=O)c2ccc(N)cc2)no1` [Sulfamethoxazole], for which the synaptosome phagocytic index amounted to 1.17.

Consider `CC(C)OC(=O)NC1CCN(Cc2cc(Cl)c3cccnc3c2O)CC1`, for which the synaptosome phagocytic index turned out to be 0.609.

With `Cn1nnc2c(C(N)=O)ncn2c1=O` [Temozolomide], the synaptosome phagocytic index came out at 0.824.

(Values after the supplement of paper PMC12339681.)
